Laboratory results taken from ChEMBL document CHEMBL1961873, “Compounds: GSK PKIS; Assays: Nanosyn kinase panel” (2012).

Experiments:
[1] = biological target: Tyrosine-protein kinase CSK (Homo sapiens) (UniProt P41240); settings: at 1 µM;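 note: each value is an averaged inhibition reading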
[2] = biological target: T1, Discoidin domain-containing receptor 2 (Homo sapiens) (UniProt Q16832); settings: at 0.1 µM
T1 sequence (whole entry): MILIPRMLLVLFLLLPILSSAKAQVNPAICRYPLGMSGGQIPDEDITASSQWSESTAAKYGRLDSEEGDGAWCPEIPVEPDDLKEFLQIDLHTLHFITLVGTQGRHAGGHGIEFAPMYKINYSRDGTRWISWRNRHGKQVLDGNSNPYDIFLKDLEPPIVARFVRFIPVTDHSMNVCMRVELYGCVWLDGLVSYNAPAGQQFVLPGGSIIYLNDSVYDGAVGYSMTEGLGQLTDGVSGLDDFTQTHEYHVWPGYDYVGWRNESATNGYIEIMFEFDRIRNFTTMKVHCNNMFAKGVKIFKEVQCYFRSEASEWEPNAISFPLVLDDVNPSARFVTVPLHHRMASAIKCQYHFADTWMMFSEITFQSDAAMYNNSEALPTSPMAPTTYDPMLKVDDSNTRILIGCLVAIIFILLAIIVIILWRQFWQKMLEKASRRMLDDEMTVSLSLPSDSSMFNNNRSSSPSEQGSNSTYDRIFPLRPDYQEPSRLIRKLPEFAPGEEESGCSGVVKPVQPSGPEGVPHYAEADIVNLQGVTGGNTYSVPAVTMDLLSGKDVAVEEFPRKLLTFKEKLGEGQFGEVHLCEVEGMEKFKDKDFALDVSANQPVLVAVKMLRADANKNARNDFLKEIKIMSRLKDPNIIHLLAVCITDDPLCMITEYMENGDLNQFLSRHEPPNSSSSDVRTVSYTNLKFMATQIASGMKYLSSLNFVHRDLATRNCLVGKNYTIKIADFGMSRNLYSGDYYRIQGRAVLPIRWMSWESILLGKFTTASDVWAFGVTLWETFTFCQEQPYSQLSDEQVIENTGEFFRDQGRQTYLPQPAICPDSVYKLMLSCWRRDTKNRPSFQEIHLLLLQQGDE

[3] = biological target: T1, Discoidin domain-containing receptor 2 (Homo sapiens); settings: at 1 µM
[4] = biological target: Epidermal growth factor receptor (Homo sapiens) (UniProt P00533); settings: at 0.1 µM
[5] = biological target: Epidermal growth factor receptor (Homo sapiens) (UniProt P00533); settings: at 1 µM
[6] = system: Epidermal growth factor receptor (Homo sapiens), P00533 [L858R]; settings: at 0.1 µM
[7] = system: Epidermal growth factor receptor (Homo sapiens), P00533 [L858R]; settings: at 1 µM
[8] = system: Epidermal growth factor receptor (Homo sapiens), P00533 [L861Q]; settings: at 0.1 µM
[9] = system: Epidermal growth factor receptor (Homo sapiens), P00533 [L861Q]; settings: at 1 µM
[10] = system: Epidermal growth factor receptor (Homo sapiens), P00533 [T790M]; settings: at 0.1 µM
Chain of Epidermal growth factor receptor (Homo sapiens), P00533 [T790M] (P00533 whole entry T790M): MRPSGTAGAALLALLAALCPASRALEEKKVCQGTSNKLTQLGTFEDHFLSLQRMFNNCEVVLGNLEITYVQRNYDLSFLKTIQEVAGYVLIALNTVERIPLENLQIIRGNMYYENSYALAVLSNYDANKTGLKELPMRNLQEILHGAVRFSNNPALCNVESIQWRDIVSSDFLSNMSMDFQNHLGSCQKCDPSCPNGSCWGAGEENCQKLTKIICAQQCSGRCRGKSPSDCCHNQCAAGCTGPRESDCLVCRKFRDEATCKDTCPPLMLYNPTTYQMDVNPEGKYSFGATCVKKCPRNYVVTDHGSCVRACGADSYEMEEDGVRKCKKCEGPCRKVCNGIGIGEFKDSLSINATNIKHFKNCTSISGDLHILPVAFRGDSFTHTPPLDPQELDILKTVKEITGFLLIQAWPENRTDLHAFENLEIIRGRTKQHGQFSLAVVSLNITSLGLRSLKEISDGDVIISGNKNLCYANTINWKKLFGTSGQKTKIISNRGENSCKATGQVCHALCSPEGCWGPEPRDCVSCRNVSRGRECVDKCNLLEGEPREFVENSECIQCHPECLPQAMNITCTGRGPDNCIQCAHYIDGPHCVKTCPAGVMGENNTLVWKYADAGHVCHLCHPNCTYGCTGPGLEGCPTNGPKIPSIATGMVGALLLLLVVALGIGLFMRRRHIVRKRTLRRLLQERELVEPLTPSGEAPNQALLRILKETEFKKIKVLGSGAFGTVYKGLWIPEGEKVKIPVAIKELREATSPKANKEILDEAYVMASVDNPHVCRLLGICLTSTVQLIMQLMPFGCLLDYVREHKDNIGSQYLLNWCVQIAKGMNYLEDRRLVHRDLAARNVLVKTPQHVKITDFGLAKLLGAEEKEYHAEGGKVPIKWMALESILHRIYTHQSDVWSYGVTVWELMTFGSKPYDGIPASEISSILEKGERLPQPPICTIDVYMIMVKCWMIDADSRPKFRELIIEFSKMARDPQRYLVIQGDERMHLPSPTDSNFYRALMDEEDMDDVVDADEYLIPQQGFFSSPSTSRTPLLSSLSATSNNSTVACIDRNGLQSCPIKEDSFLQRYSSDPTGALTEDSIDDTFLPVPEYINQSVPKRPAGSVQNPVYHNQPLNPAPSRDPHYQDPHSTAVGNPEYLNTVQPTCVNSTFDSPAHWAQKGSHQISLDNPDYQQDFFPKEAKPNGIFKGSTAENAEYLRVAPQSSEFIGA

Chain of Tyrosine-protein kinase CSK (Homo sapiens) (P41240 2-450 limits assumed): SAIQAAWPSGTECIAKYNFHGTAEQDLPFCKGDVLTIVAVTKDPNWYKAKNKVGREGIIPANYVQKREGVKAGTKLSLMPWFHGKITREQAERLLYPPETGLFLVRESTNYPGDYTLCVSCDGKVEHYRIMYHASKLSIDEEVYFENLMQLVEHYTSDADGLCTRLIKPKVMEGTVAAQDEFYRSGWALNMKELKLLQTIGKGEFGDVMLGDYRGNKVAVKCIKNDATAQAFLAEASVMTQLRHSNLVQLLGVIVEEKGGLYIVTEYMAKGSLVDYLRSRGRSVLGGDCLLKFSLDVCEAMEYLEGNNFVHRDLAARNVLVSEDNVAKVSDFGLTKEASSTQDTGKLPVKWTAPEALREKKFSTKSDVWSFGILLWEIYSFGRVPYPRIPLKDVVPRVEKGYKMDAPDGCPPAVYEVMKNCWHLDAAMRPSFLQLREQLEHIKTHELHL
Chain of Epidermal growth factor receptor (Homo sapiens) (P00533 whole entry): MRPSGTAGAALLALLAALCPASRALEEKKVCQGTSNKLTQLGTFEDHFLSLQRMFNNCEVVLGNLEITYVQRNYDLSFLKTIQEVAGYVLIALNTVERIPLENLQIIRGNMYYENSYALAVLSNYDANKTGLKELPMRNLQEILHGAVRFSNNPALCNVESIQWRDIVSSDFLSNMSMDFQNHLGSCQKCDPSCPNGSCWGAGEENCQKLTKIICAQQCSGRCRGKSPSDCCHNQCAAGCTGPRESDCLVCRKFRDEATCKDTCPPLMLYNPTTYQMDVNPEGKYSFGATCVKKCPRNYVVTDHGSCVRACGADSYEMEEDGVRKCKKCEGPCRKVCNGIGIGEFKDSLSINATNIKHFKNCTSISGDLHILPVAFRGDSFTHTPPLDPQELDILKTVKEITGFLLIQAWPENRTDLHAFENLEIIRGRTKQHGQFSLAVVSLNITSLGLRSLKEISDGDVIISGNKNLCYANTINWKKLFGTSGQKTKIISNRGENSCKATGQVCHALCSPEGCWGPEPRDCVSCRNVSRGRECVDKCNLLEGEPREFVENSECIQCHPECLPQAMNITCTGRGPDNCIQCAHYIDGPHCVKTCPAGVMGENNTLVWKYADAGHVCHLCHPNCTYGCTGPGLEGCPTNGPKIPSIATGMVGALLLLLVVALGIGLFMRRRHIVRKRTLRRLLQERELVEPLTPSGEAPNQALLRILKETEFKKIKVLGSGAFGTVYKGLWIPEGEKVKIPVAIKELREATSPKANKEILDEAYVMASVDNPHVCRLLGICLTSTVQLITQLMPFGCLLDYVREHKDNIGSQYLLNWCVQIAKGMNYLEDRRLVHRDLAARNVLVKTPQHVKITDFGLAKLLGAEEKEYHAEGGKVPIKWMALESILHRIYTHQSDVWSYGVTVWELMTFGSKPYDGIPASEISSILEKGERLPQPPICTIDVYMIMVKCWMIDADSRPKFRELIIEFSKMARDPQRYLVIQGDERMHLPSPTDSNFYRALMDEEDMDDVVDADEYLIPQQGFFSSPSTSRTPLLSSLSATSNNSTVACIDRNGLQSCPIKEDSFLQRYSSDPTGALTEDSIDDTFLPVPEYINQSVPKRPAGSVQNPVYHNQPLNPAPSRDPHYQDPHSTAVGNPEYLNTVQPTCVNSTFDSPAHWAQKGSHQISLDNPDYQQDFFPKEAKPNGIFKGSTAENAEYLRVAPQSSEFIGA
Chain of Epidermal growth factor receptor (Homo sapiens), P00533 [L861Q] (P00533 whole entry L861Q): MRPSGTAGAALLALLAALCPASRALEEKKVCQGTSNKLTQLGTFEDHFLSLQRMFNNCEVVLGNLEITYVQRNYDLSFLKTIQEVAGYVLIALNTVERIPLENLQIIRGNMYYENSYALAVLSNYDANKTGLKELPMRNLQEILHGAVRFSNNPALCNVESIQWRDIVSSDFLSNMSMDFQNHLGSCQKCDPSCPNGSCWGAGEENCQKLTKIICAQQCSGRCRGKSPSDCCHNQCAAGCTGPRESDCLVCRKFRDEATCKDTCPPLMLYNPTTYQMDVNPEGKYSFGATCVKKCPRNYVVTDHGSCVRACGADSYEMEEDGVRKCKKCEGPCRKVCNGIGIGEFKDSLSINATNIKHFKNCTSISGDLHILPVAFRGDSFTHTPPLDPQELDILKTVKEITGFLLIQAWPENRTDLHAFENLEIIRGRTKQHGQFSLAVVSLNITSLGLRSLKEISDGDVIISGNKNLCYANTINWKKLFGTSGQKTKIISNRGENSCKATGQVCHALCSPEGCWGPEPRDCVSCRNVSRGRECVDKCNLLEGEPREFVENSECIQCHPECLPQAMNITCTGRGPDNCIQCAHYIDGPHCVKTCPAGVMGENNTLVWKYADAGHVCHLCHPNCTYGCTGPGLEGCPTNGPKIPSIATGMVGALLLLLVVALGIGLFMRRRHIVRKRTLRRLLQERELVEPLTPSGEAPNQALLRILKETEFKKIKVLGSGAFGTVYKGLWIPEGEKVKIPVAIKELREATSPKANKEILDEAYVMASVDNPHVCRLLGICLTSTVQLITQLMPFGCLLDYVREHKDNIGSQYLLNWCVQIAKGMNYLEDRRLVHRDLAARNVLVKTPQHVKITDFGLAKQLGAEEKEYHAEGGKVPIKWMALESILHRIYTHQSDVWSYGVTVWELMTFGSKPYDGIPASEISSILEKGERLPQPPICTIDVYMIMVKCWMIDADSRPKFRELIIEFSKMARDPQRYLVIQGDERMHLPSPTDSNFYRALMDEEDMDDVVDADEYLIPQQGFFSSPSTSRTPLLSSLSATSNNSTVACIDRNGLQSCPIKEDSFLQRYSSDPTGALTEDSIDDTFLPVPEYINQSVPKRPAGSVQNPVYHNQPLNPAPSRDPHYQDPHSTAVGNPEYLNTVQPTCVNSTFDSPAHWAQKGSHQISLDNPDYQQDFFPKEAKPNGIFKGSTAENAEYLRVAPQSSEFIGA

Row | SMILES | inhibition [1] | inhibition [2] | inhibition [3] | inhibition [4] | inhibition [5] | inhibition [6] | inhibition [7] | inhibition [8] | inhibition [9] | inhibition [10]
1 | Fc1ccc(-c2nn3ccccc3c2-c2ccncc2)cc1 | 2.22% | 1.72% | 5.54% |  |  |  |  |  |  | 
2 | Nc1nc(-c2cccc(Cl)c2)c(-c2ccc3ncccc3n2)s1 | 6.75% | -0.28% | -6.1% | 0.13% | 6.93% | 0.4% | 15.8% | 3.07% | 10.1% | 3.5%
3 | Nc1ncc(-c2cccc(S(N)(=O)=O)c2)c2scc(-c3ccc(F)c(Cl)c3)c12 | 73.3% | 2.61% | 11.2% | 0.5% | 14.2% | 5.06% | 23.1% | 5.17% | 10.2% | 3.18%
4 | CN1CCC(n2cnc(-c3ccc(F)cc3)c2-c2ccnc(N)n2)CC1 | 1.95% | 0.93% | 1.6% | 5.7% | 12.2% | 3.61% | 16.5% | 1.43% | 6.75% | -0.02%
5 | CCn1c(-c2nonc2N)nc2cnc(Oc3cccc(NC(=O)c4ccc(N(C)C)cc4)c3)cc21 | -0.54% | 1.4% | 1.45% | 2.76% | 1.68% | 1.49% | 1.2% | 1.12% | -0.57% | 0.09%
6 | COc1ccc2[nH]c3c4[nH]c5ccc(OC)cc5c4c4c(c3c2c1)C(=O)NC4=O | 9.75% | 2.8% | 16.8% | 2.87% | 23.3% | 18.2% | 64.8% | 7.22% | 21.2% | 3.67%
7 | N#Cc1c(NC(=O)CN2CCOCC2)sc2c1CCCC2 | 3.68% | 2.2% | 2.97% | 0.55% | -0.79% | 3.01% | 4.14% | 3.34% | 3.29% | 3.11%
8 | COC(=O)Nc1nc2ccc(S(=O)(=O)c3ccc(NC(=O)Nc4cc(C(F)(F)F)ccc4F)cc3)cc2[nH]1 | -1.83% | 10.3% | 62.7% | 0.69% | 7.04% | -0.69% | 1.58% | 0.81% | 2.11% | 2.47%
9 | CN(C)CCOc1ccc(-c2nc(-c3ccncc3)c(-c3ccc4c(c3)CC/C4=N\O)[nH]2)cc1 | 2.75% | 1.41% | 0.64% | 2.89% | 2.4% | 5% | 9.64% | 2.57% | 8.13% | 2.18%
10 | [O-][S+]1CCN(Cc2ccc(-c3ccc4ncnc(Nc5ccc(OCc6cccc(F)c6)c(Cl)c5)c4c3)o2)CC1 | 5.15% | 2.52% | 2.37% | 81.3% | 83.5% | 88.1% | 99.1% | 77.5% | 95.7% | 7.36%
11 | CC(=O)Nc1cccc(C#Cc2cncnc2Nc2ccc(OCc3cccc(F)c3)c(Cl)c2)c1 | -1.85% | 4.51% | 7.91% |  |  |  |  |  |  | 
12 | Fc1ccc(-c2nn3ncccc3c2-c2ccnc(Nc3ccc4c(c3)OCCO4)n2)cc1 | 12.4% | 37.2% | 82.5% | 59.5% | 82.1% | 88.3% | 98.4% | 63.6% | 89.5% | 15.3%
13 | COc1cc2ncn(-c3cc(OCc4ccccc4C(F)(F)F)c(C(=O)N(C)C)s3)c2cc1OC | 0.02% | 0.21% | -0.91% | 0.21% | 0.03% | -1.55% | -0.64% | -1.32% | -1.92% | -1.33%
14 | CNC(=O)c1cc(-c2ccc(F)cc2)cc(-c2ccc(S(=O)(=O)N3CCCC3)cc2)c1N | 2.28% | 1.09% | 1.38% | 5.94% | 6.92% | 0.45% | 5.35% | 2.56% | 4.86% | 0.67%
15 | CCn1cc(-c2ccnc3[nH]ccc23)c(-c2cccc(NC(=O)Nc3ccc(OCc4ccccc4)cc3)c2)n1 | 2.9% | 2.59% | 21% | -1.36% | 2.86% | -3.83% | -3.23% | -1.65% | 2.37% | -1.87%
16 | CCOc1ccc2c(-c3ccnc(Nc4cccc(C(F)(F)F)c4)n3)cnn2n1 | 1.6% | 4.46% | 6.02% | 0.09% | 1.97% | 0.87% | -1.72% | 1.44% | -0.42% | -0.02%
17 | Fc1ccc(-c2cc(-c3c[nH]nc3-c3ccccn3)ccn2)cc1 | 6.45% | 1.07% | 1.14% | 0.04% | 1.67% | 3.93% | 8.78% | 4% | 7.94% | 3.06%
18 | NS(=O)(=O)c1ccc(Nc2ncc(-c3ccccc3)o2)cc1 | 5.89% | 1.76% | 4.71% | 1.02% | 1.18% | 2.83% | 6.04% | 2.61% | 2.73% | 0.68%
